# According to PubChem BioAssay AID2380 (Sanford-Burnham Center for Chemical Genomics, 2010):
# The campaign covered roughly 330,000 compounds. About 960 (0.29%) were called active. The sample holds actives, similar compounds and a random draw of the others, so the mix is not that of the screen. A number with no mark means an inactive call.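 How the source made its calls: active means compounds whose signal lies at least 3.5 SD above the mean of all wells on their plate; inactive means the rest.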
# Test: small molecules increasing insulinoma cell replication – ATP luminescence, uHTS, primary screen (AID 2380);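 further: 0% = DMSO-treated cells in low-serum medium and 100% = 10% serum control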
# Conditions: MIN6 cells proliferation, ATPlite luminescence, 48 h; at 10 µM; hits give high values; 100% = growth in 10% serum; cells starved in 0.2% serum
row,Structure (SMILES),proliferation
1,OC1CN=C2Sc3ccccc3N2C1 (stereo unspecified),5.2% (active)
2,COC(=O)COc1ccc(S(=O)(=O)N2CCOCC2)cc1,-2.03%
3,O=C1NC(c2ccc(-c3ccccc3[N+](=O)[O-])o2)C(C(=O)c2ccc(Cl)cc2)C(O)(C(F)(F)F)N1 (stereo unspecified),-2.76%
4,CN(Cc1ccc(F)cc1Cl)S(=O)(=O)c1cccs1,5.5% (active)
5,O=C(NNC(=O)C(O)c1ccccc1)NC1CCCCC1 (stereo unspecified),-1.83%
6,COc1cc2c(cc1OC)C(C(=O)NCc1ccco1)C1c3ccccc3CCN1C2=O (stereo unspecified),9.44% (active)
7,Cc1ccc(S(=O)(=O)NCCC(=O)OCC(=O)N(C)c2ccccc2)cc1,1.89%
8,O=S(=O)(NCCOc1cccc2cccnc12)c1ccc(F)cc1,5.56% (active)
9,O=S(=O)(Cc1nnnn1-c1ccccc1)c1ccccc1,-0.06%
10,Cc1ccc(NC(=O)c2ccc(S(=O)(=O)NCC3CCCO3)cc2)cc1C (stereo unspecified),-3.24%
11,O=S(=O)(NCc1ccc(Cl)cc1Cl)c1cccs1,-2.31%
12,Cc1cc(C)c(S(=O)(=O)NCC2CCC(C(=O)NCc3ccc4c(c3)OCO4)CC2)c(C)c1 (stereo unspecified),-1.16%
13,CC(=O)Nc1ccc(NC(=O)C(C)OC(=O)c2ccccc2C(=O)c2ccc(Cl)c([N+](=O)[O-])c2)cc1 (stereo unspecified),-5.3%
14,O=C(c1ccco1)N1CCN(C(=O)c2ccc(COc3ccc(F)cc3)o2)CC1,6.29%
15,CC(C)(C)C1CCC(OC(=O)CCC(=O)Nc2ccccc2)CC1 (stereo unspecified),0%
16,N#CCc1ccc(NC(=O)c2ccccc2C(=O)Nc2ccc(CC#N)cc2)cc1,-4.24%
17,O=C(Nc1ccccc1N1CCCC1)c1ccc2ccccc2c1,-2.88%
18,COc1ccc(OC)c(NC(=O)CC(Cc2ccccc2OC)C(=O)O)c1 (stereo unspecified),-2.33%
19,COc1cc(/C=C/CO)cc(OC)c1O[C@@H]1O[C@H](CO)[C@@H](O)[C@H](O)[C@H]1O,-0.51%
20,C[n+]1cc(-c2ccccc2)oc1-c1ccccc1,-1.56%
21,COc1ccc(C(=O)CCC(=O)Nc2ccc(Cl)cc2)cc1,-2.97%
22,CC1Cn2c(nnc2-c2cccs2)S1 (stereo unspecified),-1.85%
23,Cc1ccc(S(=O)(=O)N2CCN(C)CC2)cc1C(=O)NC1CCCCC1,-0.96%

row,Structure (SMILES),proliferation
1,Cc1cccc(CN2CCC(n3nccc3NC(=O)c3ccccc3C)CC2)n1,0.34%
2,O=C(CN1CCN(c2ccc(F)cc2)CC1)Nc1cccc(C(F)(F)F)c1,-3.27%
3,CC(=O)Nc1ccc(/C(C)=N/NC(=O)CN(c2ccccc2Br)S(C)(=O)=O)cc1,0%
4,CC(C)(C)C(=O)c1cnc(Nc2ccccc2)s1,-3.47%
5,COc1ccc(C)cc1Nc1nc(C)nc2c1oc1ccccc12,-4.77%
6,COc1ccc(-n2nnnc2SCc2nc(N)nc(N3CCOCC3)n2)cc1,-2.85%
7,NS(=O)(=O)c1ccc(-c2ccc(/C=C3\SC(=O)NC3=O)o2)cc1,2.43%
8,O=C(Nc1ccc(F)cc1)C1CCCN(S(=O)(=O)c2ccc(-n3cnnn3)cc2)C1 (stereo unspecified),0% (active)
9,CC(=O)CC[C@@H](C)O[C@@H]1OC(C)[C@H](O)CC1O (stereo partly specified),-5.25%
10,C/C(=N\NC(=O)c1ccccc1C)c1ccc(N2CCOCC2)cc1,5.16% (active)
11,O=C(/C=C/Nc1ccccc1)c1cnc(-c2ccccc2)s1,-1.21%
12,CC1CCN(C(=O)/C(=C\c2ccccc2)NC(=O)c2ccccc2)CC1,2.17%
13,CC1(C)C2CC=C(/C=N/NC(=O)c3ccc(Cl)cc3)C1C2 (stereo unspecified),-2.07%
14,CN(Cc1ccc2nsnc2c1)Cc1nc(Cc2cccc(F)c2)no1,-1.6%
15,CC(C)CNC(=O)C1CCCN(S(=O)(=O)c2ccc(-n3cnnn3)cc2)C1 (stereo unspecified),1.81%
16,CSc1nsc(NC(=O)Nc2ccccc2)n1,-5.02%
17,CC(=O)c1cccc(NC(=O)COc2ccc(S(=O)(=O)N3CCOCC3)cc2)c1,10.6% (active)
18,CN1CCN(C2Cc3ccc(Cl)cc3Sc3ccc(F)cc32)CC1 (stereo unspecified),-4.32%
19,COc1ccc(OCC(=O)OCCN(C)C)cc1,0.06%
20,CCC(C(=O)NC1CCCC1)N(C(=O)Cn1nnc(-c2ccc(C)o2)n1)c1ccc(OC)c(OC)c1 (stereo unspecified),5.41%
21,CCOc1ccc(C(=O)Nc2ccc(CN3CCOCC3)cc2)cc1Cl,-1.37%
22,Cc1nn(C(C)C(=O)N2CCOCC2)c(=O)c2nn(-c3ccccc3)c(C)c12 (stereo unspecified),-0.46%
23,Nc1[nH]c(=S)nc2nc(-c3ccccc3)c(-c3ccccc3)nc12,-5.91%

row,Structure (SMILES),proliferation
1,O=C(NC(=S)Nc1cccc2c(O)cccc12)c1cccc(Br)c1,-7.11%
2,CC1(C)C2CC=C(/C=N/NC(=O)C3CC3)C1C2 (stereo unspecified),7.56% (active)
3,CCOC(=O)N1CCN(C(=O)c2ccc3nc4cc(Cl)ccc4c(=O)n3c2)CC1,-2.76%
4,CCCCn1c(N)c(N(CCOC)C(=O)c2cccc(S(=O)(=O)N3CCCCC3)c2)c(=O)[nH]c1=O,1.76%
5,COc1ccc(N(CC(=O)Nc2cc(OC)ccc2OC)S(=O)(=O)c2c(C)noc2C)cc1,-0.48%
6,COC(C(=O)NCc1ccccc1C)c1ccccc1 (stereo unspecified),-1.34%
7,O=C(Nn1c(-c2ccc(Cl)cc2)nc2ccccc2c1=O)c1cccnc1Cl,-0.79%
8,O=C(Nc1cccn(Cc2c(Cl)cccc2Cl)c1=O)c1ccc(Cl)cc1,0.88%
9,COc1ccccc1N(C)C(=O)c1cc(S(=O)(=O)N2CCc3ccccc32)cn1C,-2.09%
10,CC[C@@H]1Cc2cc(O)ccc2C2=C1c1ccc(O)cc1C[C@H]2CC,-8.09%
11,CCCNC(=O)CCn1nc(-c2ccccc2)c2ccccc2c1=O,9.9% (active)
12,CCC(NC(=O)c1ccccc1NC(=O)c1ccccc1)C(=O)NNC(=O)CSc1nc2ccccc2o1 (stereo unspecified),-0.4%
13,CCOc1ccc(-n2c(SCC(=O)Nc3cc(C(=O)O)ccc3Cl)nc3ccccc3c2=O)cc1,-1.58%
14,CCn1c(=O)n(CC)c2cc(N3CCCC3)c(NC(=O)c3ccccc3Br)cc21,13.7% (active)
15,CCc1ccc(S(=O)(=O)NCC(O)COc2ccc(OC)cc2)cc1 (stereo unspecified),1.69%
16,COc1ccccc1C(=O)N1CCN=C1SCc1cccnc1,0.39%
17,COCCN(C(=O)CCC(=O)Nc1nccs1)C(C(=O)NC(C)(C)C)c1ccc(Cl)cc1 (stereo unspecified),5.62%
18,COc1cccc(CNC(=O)CCC2CCCN(C(=O)c3cc(C)[nH]n3)C2)c1 (stereo unspecified),0.78%
19,CC(N)C12CC3CC(CC(O)(C3)C1)C2 (stereo unspecified),-0.37%
20,CN(CC(=O)Nc1c(Cl)cccc1Cl)C(=O)CC1OC(=O)c2ccccc21 (stereo unspecified),-1.95%
21,CC/C(=N/Nc1ccccc1)c1cnnc(SC)n1,8.26% (active)
22,CCCCC(=O)NCc1ccc(F)cc1,0%
23,NC(=O)C1CCN(C2OC(=O)c3ccccc32)CC1 (stereo unspecified),-1.61%

row,Structure (SMILES),proliferation
1,CC(C)Cc1nc(Nc2ccc(S(=O)(=O)N3CCCC3)cc2)c2nnn(Cc3ccccc3)c2n1,-0.74%
2,O=c1c2ccccc2c(-c2ccc(Br)cc2)nn1Cc1ccccc1,-5.75%
3,O=C(CN1CCN(c2ccc(Cl)cc2)CC1)c1ccccc1,-0.29%
4,CCCCNC(=O)OCCSCCS(=O)(=O)c1ccc(Cl)cc1,-0.91%
5,C/C(Cl)=C\Cn1c(Nc2cccc(C)c2)nc2c1c(=O)n(C)c(=O)n2C,-1.44%
6,COc1ccc(CN2CCNC(=O)C2CC(=O)NCc2cn[nH]c2-c2ccccc2)c(F)c1 (stereo unspecified),0.21%
7,CN(Cc1c(F)cccc1Cl)S(=O)(=O)c1cccs1,0%
8,COc1ccc(CN(C(=O)CSc2nnc(-c3ccc(OC)c(OC)c3)o2)c2ccc(F)cc2)cc1,-1.49%
9,Cc1ccccc1NC(=S)NNC(=O)c1cccc(Br)c1,13.8% (active)
10,CC(=O)OC(C(=O)NC1CCCCC1)c1ccccc1 (stereo unspecified),5.32% (active)
11,O=C1CCN(Cc2ccccc2)CCN1[C@H](CSc1ccccc1)c1ccccc1,2.8%
12,COc1ccc(N2CCN(C(CNS(=O)(=O)c3ccc(C)cc3)c3ccccc3)CC2)cc1 (stereo unspecified),-4.55%
13,CN(CCc1cnn(C)c1)Cc1cn(C)nc1-c1ccccc1F,-0.61%
14,CC1CCN(C(=O)CCc2nnc3ccc(NCc4ccco4)nn23)CC1,-1.78%
15,O=S(=O)(NCCc1ccc(F)cc1)c1cccc2cccnc12,3.17%
16,O=C(OCCN1CCOCC1)C1(c2ccccc2)CCCCC1,5.6%
17,Cc1cccc(NS(=O)(=O)c2cccc(C(=O)NNC(=O)c3ccccc3O)c2)c1,1.68%
18,O=C(CSc1nc2ccccc2[nH]1)N/N=C/C=C\c1ccccc1[N+](=O)[O-],6.1% (active)
19,COc1ccc(-c2nnn(Cc3nc(N)nc(N4CCCCC4)n3)n2)cc1,8.76% (active)
20,C/C(=N/Nc1ccc(Cl)cc1)c1cnnc(-c2ccccc2)n1,-3.11%
21,O=C(NCc1ccc2c(c1)OCO2)c1cc2c(s1)CS(=O)(=O)C2,-0.86%
22,CO/N=C/CC(=O)c1ccc(OC)cc1,-1.22%
